The record followed here is the supplement of paper PMC3334620.

The full ranking holds about 33,000 sequences; the median of “E-score (-0.5 to 0.5)” is about -0.011, and the highest 2% start at about 0.28. The sample holds the highest values, similar sequences and a random draw of the others, so the mix is not that of the screen.

The test addresses T1, Gcr1 (UniProt P07261).
T1 sequence: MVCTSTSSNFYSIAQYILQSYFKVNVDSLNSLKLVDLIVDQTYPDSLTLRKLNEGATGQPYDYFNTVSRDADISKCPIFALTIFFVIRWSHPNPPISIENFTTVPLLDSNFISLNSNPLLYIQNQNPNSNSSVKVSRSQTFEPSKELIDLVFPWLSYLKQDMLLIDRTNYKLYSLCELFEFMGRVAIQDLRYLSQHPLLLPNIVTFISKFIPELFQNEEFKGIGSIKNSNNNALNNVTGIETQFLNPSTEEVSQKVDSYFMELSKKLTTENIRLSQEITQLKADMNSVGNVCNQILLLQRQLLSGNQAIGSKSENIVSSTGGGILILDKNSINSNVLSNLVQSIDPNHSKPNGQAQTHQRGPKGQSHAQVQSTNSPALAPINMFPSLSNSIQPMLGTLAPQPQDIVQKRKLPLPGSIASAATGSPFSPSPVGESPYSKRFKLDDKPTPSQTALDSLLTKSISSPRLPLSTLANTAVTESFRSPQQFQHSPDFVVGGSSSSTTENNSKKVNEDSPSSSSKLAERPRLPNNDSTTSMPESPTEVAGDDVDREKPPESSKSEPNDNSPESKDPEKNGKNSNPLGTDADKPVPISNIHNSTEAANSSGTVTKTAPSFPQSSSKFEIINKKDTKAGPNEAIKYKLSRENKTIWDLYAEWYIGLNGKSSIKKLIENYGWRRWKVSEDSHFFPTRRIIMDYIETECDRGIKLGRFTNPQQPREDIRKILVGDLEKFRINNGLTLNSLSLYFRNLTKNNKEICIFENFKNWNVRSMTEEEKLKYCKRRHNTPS
Kind of test: PBM E-score (8-mer binding enrichment) (E-score (-0.5 to 0.5)); higher = stronger / more preferred TF binding. The following applies: protein concentration: 100 nM; construct: GST-full length. As for the experimental part:
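Universal 'all 10-mer' protein binding microarrays (Agilent AMADID 015681) probed with GST-tagged S. cerevisiae TFs (full-length or DBD) made by in vitro transcription/translation (PURExpress), about 100-200 nM. Bound TF was detected with fluorescent anti-GST. Each ungapped 8-mer (which stands for itself and its reverse complement) is scored by the PBM enrichment score (E-score), a modified Wilcoxon-Mann-Whitney statistic from -0.5 to +0.5, computed with the Universal PBM Analysis Suite. Scale: above 0.35 generally sequence-specific binding.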
As to CGCTGCCG, the “PBM E-score” value worked out at 0.175.

Turning to CCAAGCCG, the “PBM E-score” value turned out to be -0.0556.

AAAGGAAG: the “PBM E-score” value came out at 0.361.

As for CCCGGTCC, the “PBM E-score” value was -0.0935.

Regarding ATAGAGGG, the “PBM E-score” value amounted to 0.137.

On to AGGCTTCA, for which the “PBM E-score” value was -0.0957.

As to ACAGCTTG, the “PBM E-score” value was -0.199.

For ATCCACTA, the “PBM E-score” value worked out at 0.369.

Turning to GCCTTCAC, the “PBM E-score” value is -0.0793.

With GGATTCCC, the “PBM E-score” value stood at 0.418.

For CTTCCGGC, the “PBM E-score” value was 0.111.

As to CGGGAAGC, the “PBM E-score” value amounted to 0.317.

In the case of AAAGCAGC, the “PBM E-score” value is -0.0508.

As for CTGGACGC, the “PBM E-score” value worked out at 0.412.

For TAAGCTAA, the “PBM E-score” value is -0.153.

Consider GCCGTCCC, for which the “PBM E-score” value came to -0.0711.

As for AAGCTGCT, the “PBM E-score” value was 0.185.

On to ATTAGTGA, for which the “PBM E-score” value was 0.0812.

For the sequence AATGTGAT, the “PBM E-score” value was -0.0732.

In the case of ACCAGCTC, the “PBM E-score” value is -0.149.

In the case of GTGGGAGA, the “PBM E-score” value is 0.0205.

As for CGCCATTC, the “PBM E-score” value came out at 0.0469.

Consider GCCAGCCA, for which the “PBM E-score” value is -0.0514.

For the sequence AAAAGGAT, the “PBM E-score” value was -0.00496.

As to ATGGATGA, the “PBM E-score” value was -0.0514.

In the case of ACGCTGCA, the “PBM E-score” value worked out at 0.0243.

CGAATGTA: the “PBM E-score” value was -0.0414.

In the case of ACCGGATA, the “PBM E-score” value was 0.00906.

Consider ATTGGAAG, for which the “PBM E-score” value is 0.363.

Consider CATCCTGA, for which the “PBM E-score” value amounted to 0.292.

Turning to TAGTGGCA, the “PBM E-score” value was 0.289.

Consider AGCAGCTC, for which the “PBM E-score” value worked out at 0.16.

Take CCTACGGC: the “PBM E-score” value worked out at -0.146.

For CGAAGTAC, the “PBM E-score” value was -0.022.

For CCCTCCGG, the “PBM E-score” value is -0.0226.

Regarding ATAAGAAG, the “PBM E-score” value is 0.381.

On to GGGGCACC, for which the “PBM E-score” value was determined as 0.351.

Regarding AGGGCGCG, the “PBM E-score” value was 0.194.

Regarding CGGCAGCC, the “PBM E-score” value was 0.382.

GTATGCGA: the “PBM E-score” value is 0.291.

GCTATTGA: the “PBM E-score” value turned out to be -0.21.

Regarding GTTCATAA, the “PBM E-score” value is 0.0771.

AGGGAATA: the “PBM E-score” value was 0.0244.

Turning to TCAGCTGA, the “PBM E-score” value was -0.106.

Consider ATAATGGG, for which the “PBM E-score” value is 0.326.

With GCGCTAAA, the “PBM E-score” value is 0.232.

With GTCCGCAC, the “PBM E-score” value came out at -0.0732.

CAAGCTAC: the “PBM E-score” value was 0.108.

Take AGGCCAGC: the “PBM E-score” value was -0.196.

In the case of AACATGTG, the “PBM E-score” value is 0.141.

With GAAAGGAA, the “PBM E-score” value is 0.0552.

On to GGGGGACA, for which the “PBM E-score” value was 0.0151.

Regarding ACGTTGCA, the “PBM E-score” value was -0.015.

ATTAGGCA: the “PBM E-score” value was 0.00576.

For GGACTCCA, the “PBM E-score” value amounted to 0.345.

Turning to CTCCAAGA, the “PBM E-score” value was 0.0262.

Turning to CCTTCTAC, the “PBM E-score” value amounted to 0.0671.

On to TAACCATA, for which the “PBM E-score” value is 0.0179.

Take CGCGCCTA: the “PBM E-score” value was 0.258.

With CGCTCGAC, the “PBM E-score” value was -0.094.

On to ATGTCTAA, for which the “PBM E-score” value amounted to -0.0649.

As for ACCGAGTC, the “PBM E-score” value is -0.306.

On to GCAGAGAA, for which the “PBM E-score” value is -0.0151.

Consider GATTAGGC, for which the “PBM E-score” value is -0.0727.

For the sequence ACTCTCTC, the “PBM E-score” value was determined as -0.288.

Take CCGGCAGC: the “PBM E-score” value was determined as 0.292.

On to CCCACCAG, for which the “PBM E-score” value is 0.0742.

With GCACCCTA, the “PBM E-score” value came out at 0.297.

With AAGCGTCC, the “PBM E-score” value turned out to be 0.323.

Regarding CGCTCAAC, the “PBM E-score” value was -0.0355.

AGCTGCAT: the “PBM E-score” value came to -0.077.

As for GTGGTAGA, the “PBM E-score” value worked out at -0.166.

Regarding ACCCGCCC, the “PBM E-score” value amounted to -0.135.

As to CGACCGAC, the “PBM E-score” value was found to be 0.0935.

Regarding AATTACAT, the “PBM E-score” value was 0.0891.

With CAAGCTGA, the “PBM E-score” value was -0.139.

For ATAATTGC, the “PBM E-score” value turned out to be -0.00448.

Take GACGCATA: the “PBM E-score” value was 0.141.

On to CACGCACC, for which the “PBM E-score” value was 0.0442.

Consider CTAGCATA, for which the “PBM E-score” value came to 0.017.

With GCGCTGCC, the “PBM E-score” value is 0.0863.

On to CGTGAGGC, for which the “PBM E-score” value is -0.0867.

On to AGAACTGG, for which the “PBM E-score” value amounted to 0.262.

On to ACTGATCA, for which the “PBM E-score” value is -0.148.

Turning to GACGCTGC, the “PBM E-score” value was determined as 0.332.

As to CAGGAATC, the “PBM E-score” value was 0.394.

Turning to ATAGTGGC, the “PBM E-score” value was determined as 0.32.

GCGCGCCA: the “PBM E-score” value was 0.0132.
